Measured values taken from PubChem BioAssay (NCI).
The panel holds about 83,000 compounds, 20% with a hit somewhere; the sample as a whole holds those more often.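 Values shown are percent growth following 48 h exposure of cells in 96-well plates to a single concentration of compound; below 10 was considered active.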 The source made the active and inactive calls.

Test system: MDA-MB-468 breast
Test: NCI-60 one-dose screen, 48 h (100 = growth as untreated, 0 = no growth, -100 = all killed)
Details: 10 µM unless noted

SMILES	growth
CC(=O)Nc1ccc(Sc2ccc([N+](=O)[O-])o2)cc1	4.76% (active)
COC(=O)/C=C1/SC(=Nc2ccc([N+](=O)[O-])cc2)N(CCc2c[nH]c3ccccc23)C1=O	86% (inactive)
COc1ccc(C2CC(=O)c3c(O)c(OC)c(OC)c(OC)c3O2)cc1O (centres undefined)	8.92% (active)
CN(C)CCNc1nc2ccccc2c2c(=O)c3ccccc3sc12	-23.6% (active)
